Data from PubChem BioAssay AID1159580 (chemical genetic matrix, 2015).
About 2,000 (36%) of roughly 5,500 compounds were called active. Another 18% or so got no clear call; they are omitted. Cut-off read from the data, not from the text of the source: active = normalized growth mostly below about 0.91 (no sharp cut-off); inconclusive = no clear call, values can overlap the other calls; inactive = mostly above about 0.92. This is one part of the list.

Test: chemical genetic growth profiling, strain panel (AID 1159580);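 note: tested at 20 µM; growth read once vehicle control cultures reached saturation at 30 °C; 1 = growth at the plate median or of vehicle wells; lower values mean less growth of the strain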
Conditions: S. cerevisiae deletion strains, growth OD
[1] = locus YHR030C, strain SLT2, hits give low values
[2] = locus YHR079C, strain IRE1, hits give low values
[3] = locus YJL095W, strain BCK1, hits give low values
[4] = locus YJR066W, strain TOR1, hits give low values
[5] = locus YLR113W, strain HOG1, hits give low values
[6] = locus YNL183C, strain NPR1, hits give low values
[7] = locus YOR231W, strain MKK1, hits give low values
[8] = locus YPL256C, strain CLN2, hits give low values

Measured: normalized growth

COc1cccc(OC)c1OCCNCC1CSc2ccccc2O1 (stereo unspecified)
inactive: locus YAL040C, strain CLN3, hits give low values 1.01 | locus YDR363W, strain ESC2, hits give low values 0.936 | locus YER002W, strain NOP16, hits give low values 1.01 | locus YJR075W, strain HOC1, hits give low values 0.985 | locus YMR263W, strain SAP30, hits give low values 0.995 | locus YMR307W, strain GAS1, hits give low values 1.01 | locus YNL175C, strain NOP13, hits give low values 0.986 | locus YNL197C, strain WHI3, hits give low values 1.02 | locus YNL224C, strain SQS1, hits give low values 1 | locus YOR083W, strain WHI5 (second series), hits give low values 0.966 | locus YPL241C, strain CIN2, hits give low values 1

ONC(=Nc1ccccc1Cl)c1ccccc1Cl
inactive: locus YAR019C, strain CDC15, hits give low values 0.999 | locus YBL105C, strain PKC1, hits give low values 0.987 | locus YBR135W, strain CKS1, hits give low values 0.992 | locus YBR136W, strain MEC1, hits give low values 0.986 | locus YBR160W, strain CDC28, hits give low values 0.993 | locus YDL017W, strain CDC7, hits give low values 0.988 | locus YDL028C, strain MPS1, hits give low values 0.985 | locus YDL101C, strain DUN1, hits give low values 0.993 | locus YDL108W, strain KIN28, hits give low values 0.979 | locus YDL132W, strain cdc53, hits give low values 0.997 | locus YDL214C, strain PRR2, hits give low values 0.824 | locus YDR052C, strain DBF4, hits give low values 0.983 | locus YDR054C, strain cdc34, hits give low values 0.992 | locus YDR226W, strain ADK1, hits give low values 0.987 | locus YDR477W, strain SNF1, hits give low values 0.859 | locus YER123W, strain YCK3, hits give low values 0.688 | locus YER133W, strain GLC7, hits give low values 0.833 | locus YFL009W, strain cdc4, hits give low values 0.999 | locus YFL029C, strain CAK1, hits give low values 0.996 | locus YFR003C, strain YPI1, hits give low values 0.989 | locus YFR028C, strain CDC14, hits give low values 0.997 | locus YGR040W, strain KSS1, hits give low values 0.81 | locus YGR052W, strain FMP48, hits give low values 0.786 | locus YGR092W, strain DBF2, hits give low values 0.839 | [2] 0.889 | locus YHR082C, strain KSP1, hits give low values 0.829 | locus YHR205W, strain SCH9, hits give low values 0.875 | locus YIL147C, strain SLN1, hits give low values 0.983 | [3] 0.697 | locus YJL128C, strain PBS2, hits give low values 0.95 | locus YJL157C, strain FAR1, hits give low values 0.785 | locus YJR016C, strain ILV3, hits give low values 0.986 | locus YJR066W, strain TOR1 (second series), hits give low values 0.729 | [4] 0.769 | locus YKL048C, strain ELM1, hits give low values 0.922 | locus YKL067W, strain YNK1, hits give low values 0.817 | locus YKL101W, strain HSL1, hits give low values 0.854 | locus YKL193C, strain SDS22, hits give low values 1 | locus YKL203C, strain TOR2, hits give low values 0.891 | locus YLR133W, strain CKI1, hits give low values 0.841 | locus YLR403W, strain SFP1, hits give low values 0.832 | locus YML070W, strain DAK1, hits give low values 0.786 | locus YMR001C, strain CDC5, hits give low values 0.996 | locus YMR205C, strain PFK2 (second series), hits give low values 0.83 | locus YMR277W, strain FCP1, hits give low values 1 | locus YNL006W, strain LST8, hits give low values 0.997 | locus YNL020C, strain ARK1, hits give low values 0.809 | locus YNL161W, strain CBK1, hits give low values 0.994 | [6] 0.86 | locus YNL207W, strain RIO2, hits give low values 0.99 | locus YNL222W, strain SSU72, hits give low values 0.993 | locus YNL307C, strain MCK1 (second series), hits give low values 0.811 | locus YOL078W, strain AVO1, hits give low values 0.993 | locus YOL136C, strain PFK27, hits give low values 0.806 | locus YOR061W, strain CKA2, hits give low values 0.69 | locus YOR119C, strain RIO1, hits give low values 0.886 | [7] 0.836 | locus YOR329C, strain SCD5, hits give low values 0.998 | locus YPL031C, strain PHO85, hits give low values 0.824 | locus YPL153C, strain RAD53, hits give low values 0.777 | locus YPL204W, strain HRR25, hits give low values 0.859 | locus YPL209C, strain IPL1, hits give low values 0.992 | [8] 0.904 | locus YPR025C, strain CCL1, hits give low values 0.993 | locus YPR106W, strain ISR1, hits give low values 0.99 | locus YPR111W, strain DBF20, hits give low values 0.994 | strain NNK1, hits give low values 0.992 | strain TSCII, hits give low values 0.991
active: locus YFR019W, strain FAB1, hits give low values 0.714 | [1] 0.731 | [5] 0.839

C[C@H]1O[C@H](O[C@H]2[C@H](O)[C@@H](O)[C@@H](O[C@H]3[C@H](O)[C@@H](O)C(O)O[C@@H]3CO)O[C@@H]2CO)[C@H](O)[C@@H](O)[C@@H]1N[C@H]1C=C(CO)[C@@H](O)[C@H](O)[C@H]1O (stereo partly specified)
inactive: locus YAL021C, strain ccr4, hits give low values 0.999 | locus YAL026C, strain drs2, hits give low values 1.03 | locus YAL030W, strain snc1, hits give low values 0.993 | locus YBL061C, strain skt5, hits give low values 0.984 | locus YBR009C, strain hhf1, hits give low values 1.01 | locus YBR023C, strain chs3, hits give low values 1.01 | locus YBR171W, strain sec66, hits give low values 0.979 | locus YBR231C, strain swc5, hits give low values 0.982 | locus YBR279W, strain paf1, hits give low values 1.01 | locus YCL011C, strain gbp2, hits give low values 1.03 | locus YCL016C, strain dcc1, hits give low values 1.02 | locus YCL069W, strain vba3, hits give low values 1 | locus YCR088W, strain abp1, hits give low values 0.991 | locus YDL005C, strain med2, hits give low values 1 | locus YDL040C, strain nat1, hits give low values 0.99 | locus YDR001C, strain nth1, hits give low values 0.995 | locus YDR069C, strain doa4, hits give low values 0.985 | locus YDR137W, strain rgp1, hits give low values 0.998 | locus YDR159W, strain sac3, hits give low values 0.981 | locus YDR195W, strain ref2 0.936 | locus YDR297W, strain sur2, hits give low values 0.988 | locus YDR334W, strain swr1, hits give low values 0.983 | locus YDR335W, strain msn5, hits give low values 0.974 | locus YDR392W, strain spt3, hits give low values 1.04 | locus YEL003W, strain gim4, hits give low values 0.974 | locus YEL037C, strain rad23, hits give low values 0.988 | locus YEL061C, strain CIN8 (second series), hits give low values 0.994 | locus YER015W, strain faa2, hits give low values 1.01 | locus YER016W, strain bim1, hits give low values 1 | locus YER111C, strain swi4, hits give low values 0.984 | locus YER155C, strain BEM2 (second series), hits give low values 0.977 | locus YFR010W, strain ubp6, hits give low values 0.978 | locus YGL167C, strain pmr1, hits give low values 0.974 | locus YGL173C, strain kem1, hits give low values 0.955 | locus YGL227W, strain vid30, hits give low values 0.987 | locus YGL240W, strain doc1, hits give low values 0.964 | locus YGL253W, strain hxk2, hits give low values 0.999 | locus YHR013C, strain ard1, hits give low values 0.992 | locus YHR027C, strain rpn1, hits give low values 1.01 | [1] 0.955 | [2] 0.959 | locus YHR142W, strain chs7, hits give low values 0.989 | locus YJL092W, strain hpr5, hits give low values 0.977 | locus YJL095W, strain BCK1 (second series), hits give low values 0.993 | [3] 0.957 | locus YJL115W, strain asf1, hits give low values 0.974 | locus YJL129C, strain trk1, hits give low values 0.969 | locus YJL154C, strain vps35, hits give low values 0.964 | locus YJL164C, strain tpk1, hits give low values 1.01 | locus YJL166W, strain qcr8, hits give low values 0.971 | locus YJL187C, strain SWE1, hits give low values 0.999 | [4] 0.916 | locus YKL160W, strain elf1, hits give low values 0.968 | locus YKR026C, strain gcn3, hits give low values 0.995 | locus YKR091W, strain srl3, hits give low values 0.988 | locus YLL001W, strain dnm1, hits give low values 0.945 | locus YLL026W, hits give low values 1.01 | locus YLL041C, strain sdh2, hits give low values 0.988 | locus YLR027C, strain aat2, hits give low values 0.993 | [5] 0.933 | locus YLR221C, strain rsa3, hits give low values 1.03 | locus YLR258W, strain gsy2, hits give low values 1.01 | locus YLR262C, strain YPT6 (second series), hits give low values 0.959 | locus YLR320W, strain mms22, hits give low values 1.01 | locus YLR342W, strain FKS1, hits give low values 0.973 | locus YLR357W, strain rsc2, hits give low values 0.985 | locus YLR370C, strain arc18, hits give low values 0.993 | locus YLR384C, strain iki3, hits give low values 0.977 | locus YML120C, strain ndi1, hits give low values 0.98 | locus YMR058W, strain fet3, hits give low values 0.996 | locus YMR125W, strain sto1, hits give low values 0.996 | locus YMR129W, hits give low values 0.989 | locus YMR205C, strain PFK2, hits give low values 0.983 | locus YMR231W, strain pep5, hits give low values 0.991 | locus YNL071W, strain lat1, hits give low values 1.01 | [6] 0.923 | locus YNL209W, strain ssb2, hits give low values 1.01 | locus YNL248C, strain rpa49, hits give low values 1.01 | locus YNL322C, strain KRE1 (second series), hits give low values 0.988 | locus YNR049C, strain mso1, hits give low values 0.987 | locus YOR001W, strain rrp6, hits give low values 0.96 | locus YOR070C, strain gyp1, hits give low values 1.01 | locus YOR080W, strain dia2, hits give low values 0.98 | locus YOR083W, strain WHI5, hits give low values 0.987 | locus YOR106W, strain vam3, hits give low values 0.979 | [7] 0.953 | locus YOR265W, strain rbl2, hits give low values 0.992 | locus YOR270C, strain vph1, hits give low values 1 | locus YOR290C, strain snf2, hits give low values 1.01 | locus YPL051W, strain arl3, hits give low values 1 | locus YPL078C, strain atp4, hits give low values 0.948 | locus YPL106C, strain sse1, hits give low values 1.02 | locus YPL240C, strain hsp82, hits give low values 0.988 | [8] 0.967
